A selection: hits, their analogues and other compounds. The true share with any hit is near 3.5%.
Sm TGR inh: blocks Schistosoma mansoni thioredoxin glutathione reductase. AID 485364. Potency, µM (series often up to 114 µM), for the others: top-dose activity change, negative = inhibition, actives largely listed as inhibitors. purified TGR, DTNB reduction, TNB absorbance 405 nm. Q962Y6. 3% of 360,000 active; note: % is set by controls: 0 for no effect and ±100 for the full control effect; nearly all actives have a fitted effect of over 60% in size
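First, TGR (20 nM dispensed) and NADPH were mixed with compound. Second, a 15 min room-temperature incubation followed. Third, further NADPH and then DTNB were added to start the reaction. Finally, TNB absorbance was monitored kinetically.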
TbPYK inhibitor: inhibitors of Trypanosoma brucei pyruvate kinase; TbPYK enzyme, Kinase-Glo Plus ATP luminescence, 45 min; Potency, µM (highest dose often 76.8 µM), for the others: at the top dose activity, negative = inhibition, hits mostly inhibitors; AID 624173; 0.12% of 410,000 active; note: % is set by controls: 0 for no effect and ±100 for the full control effect; nearly all actives have a fitted effect of over 50% in size
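Screened from lowest to highest concentration, compounds were pinned into TbPYK/substrate mixtures, and ADP (130 uM final) was added. Plates sat at room temperature for 45 min prior to Kinase-Glo Plus detection by luminescence.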
LmPK inh: blocks Leishmania mexicana pyruvate kinase activity. AID 1721. purified LmPK, Kinase-Glo ATP luminescence, 1 h. 0.37% of 290,000 active. Q27686. Potency, µM (titrated, usually from 57.5 µM), without a hit: at the highest dose activity change, negative = inhibition, most hits filed as inhibitors; note: % is set by controls: 0 for no effect and ±100 for the full control effect
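Screened at intermediate enzyme activity to detect both inhibitors and activators: LmPK at 0.1 nM, with a 0.5 nM enzyme column as activation reference. PEP 0.5 mM, ADP 0.1 mM; ATP detected by luminescence after 1 h.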
RE007 growth inh: less growth of the S. pombe RE007 Vpr strain | Potency, µM (doses to about 92.2 µM), for the others: at the highest dose activity change, negative = less growth, most hits filed as inhibitors | AID 651644 | S. pombe RE007 Vpr strain, BacTiter-Glo ATP luminescence, 24 h | 0.21% of 360,000 active; active = well fitted falling curve with a large enough effect; inconclusive = small, poorly fitted or top-dose-only effect; inactive = no such curve, though single readings can be large or run the other way; note: % is set by controls: 0 for no effect and ±100 for the full control effect; nearly all actives have a fitted effect of over 50% in size
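Fission yeast strain RE007, carrying one chromosomally integrated HIV-1 vpr copy, was seeded at OD 0.01 in PMG+AL medium with 23 nL pinned compound. After 24 h at 30 °C and 99% humidity, viability was read by BacTiter-Glo luminescence.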
NS1 function inh: inhibitors of influenza NS1 protein function; Potency, µM (top dose mostly 46.1 µM), inactives show at the top dose activity, positive = more growth; AID 2326; 0.4% of 270,000 active; calls by dose curve; note: actives are rising curves; nearly all actives have a fitted effect of over 50% in size
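Recovery from NS1-induced slow growth read by OD600 in budding yeast switched to galactose assay medium (pH 6.0, -URA) at 1:100 dilution. Compound 23 nl per well; the matching strain lacking NS1 serves as control.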
Giardia FBPA inh: blocks Giardia fructose-bisphosphate aldolase activity; A8B2U2; purified Giardia FBPA; Potency, µM (highest dose often 59.6 µM), for inactives: top-dose activity, negative = inhibition, usual class: inhibitors; 0.71% of 290,000 active; note: % is set by controls: 0 for no effect and ±100 for the full control effect; nearly all actives have a fitted effect of over 55% in size
Target sequence (A8B2U2 whole entry, looked up): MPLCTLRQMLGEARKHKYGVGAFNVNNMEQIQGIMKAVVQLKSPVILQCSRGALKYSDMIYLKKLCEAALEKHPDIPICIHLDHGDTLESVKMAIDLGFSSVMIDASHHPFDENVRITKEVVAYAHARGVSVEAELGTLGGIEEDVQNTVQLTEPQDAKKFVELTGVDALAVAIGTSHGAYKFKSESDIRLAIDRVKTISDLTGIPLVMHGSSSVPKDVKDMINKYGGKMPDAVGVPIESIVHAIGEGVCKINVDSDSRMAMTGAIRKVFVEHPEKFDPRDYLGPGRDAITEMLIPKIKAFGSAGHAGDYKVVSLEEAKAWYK
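40 nM FBPA preincubated 10 min at RT with compound (up to 57.5 uM final), then substrate plus GAPDH/TPI/NAD/arsenate coupling and diaphorase/resazurin added. Fluorescence read after 20 min at RT, 525/598 nm.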
Numbers without * were called inactive; ? = inconclusive; . = no result given; [ ] = remark or other dose. Unless noted, calls come from the whole dose curve; as a rule, active = well fitted curve in the direction sought with a large enough effect; inconclusive = small, poorly fitted or top-dose-only effect, or another doubt; inactive = no such curve, though single readings can be large; an effect the other way counts as inactive or inconclusive. Potency is the fitted concentration of half-maximal effect.

SMILES | Sm TGR inh | TbPYK inhibitor | LmPK inh | RE007 growth inh | NS1 function inh | Giardia FBPA inh
CCN(C(=O)C1CCCN(c2ncnc3onc(-c4ccc(F)cc4)c23)C1)c1ccccc1 (stereo not drawn) | -3% | 3% | . | . | . | .
Cn1nnc(NC(=S)NC(=O)c2cccc3c(Br)cccc23)n1 | -21% | 1% | 0% | 12% | -5% | ?
COc1ccc(Br)cc1CNC(=O)c1ccc2c(c1)nc1n2CCCCC1 | 12% | -8% | . | . | . | .
CCC(C)n1c(-c2cccc(S(=O)(=O)N3CCOCC3)c2)n[nH]c1=S (stereo not drawn) | 5% | 7.1µM* | . | -3% | . | .
C[C@H](C(=O)c1ccncc1)c1ccccn1 | . | . | . | . | 3% | .
Cc1ccc(S(=O)(=O)NC(=S)NC2CCCCC2)cc1 | 32µM* | 1% | 5% | 1% | . | -6%
Oc1ccc2cc(Br)ccc2c1CN1CCCC1 | 32µM* | 2% | 9% | -13% | . | -10%
CCCCS(=O)(=O)N[C@@H](Cc1ccc(OCCCCC2CCNCC2)cc1)C(=O)O | . | 3% | . | . | . | .
COc1ccc(C(c2c(O)nc(SC)n(C)c2=O)c2c(O)nc(SC)n(C)c2=O)cc1O | 13µM* | -13% | 1% | -10% | 20% | -11%
Cc1cc2cc(C(c3nnnn3Cc3ccccc3)N3CCc4ccccc43)c(=O)[nH]c2cc1C (stereo not drawn) | 45µM* | 5% | 8% | -3% | 21% | ?
C=C(C)C1(O)OC(=O)C=C1OC (stereo not drawn) | 6.3µM* | -7% | 2% | -9% | 2% | 0%
Cc1ccc(CCNC(=O)CS(=O)Cc2nc(-c3cccs3)oc2C)cc1 (stereo not drawn) | 8.9µM* | -6% | 5% | -12% | 0% | -5%
C=CCC(CC=C)(CNC(=O)C(=O)Nc1ccc(C(=O)OCC)cc1)c1ccccc1 | -1% | 4% | . | . | . | .
CC1=C(C(=O)Nc2ccc(C)c(C)c2)C2(CCCCCC2)OC1=O | 0% | -17%[15.4 µM] | . | . | . | .
C/C(=N\NC(=O)c1cc(O)ccc1O)c1cccc(NC(=O)c2cccc(Cl)c2)c1 | 63µM* | -16% | -6% | -16% | -24% | .
Cc1ccc2ncccc2c1NC(=S)NC(=O)c1ccccc1 | 20µM* | -2% | -10% | 14% | . | ?
C/C(=N\NC(=O)C1CC1)c1cccc(NC(=O)c2cccc(Cl)c2)c1 | 2% | . | 4% | . | 4% | -7%
O=C(Cn1ncc2c3ccccc3n(Cc3ccccc3)c2c1=O)NCCc1ccc(Cl)cc1 | -1% | 2% | . | . | . | .
COc1ccc(NC(=O)CCS(=O)(=O)c2nc(-c3cccs3)cc(C(F)(F)F)n2)cc1 | 20µM* | -7% | . | . | . | .
COc1ccc(C[C@H]2CN3C(=NC[C@@H]3Cc3ccccc3)N2C[C@H](C)NC(=O)CCC2CCCCC2)cc1 | -7% | . | 5% | . | 7% | -2%
[N-]=C=C1C(=S)NC(=O)[C@H]([n+]2ccccc2)[C@H]1c1ccc(Cl)cc1 | -19% | ? | -28% | -13% | 8% | 1%
CC(C)S(=O)(=O)c1oc(-c2ccc(F)cc2)nc1S(=O)(=O)c1ccccc1 | 0.89µM* | -6% | . | . | . | .
COc1ccc(S(=O)(=O)N2CCC(C(=O)N[C@H](C(=O)NC3CCCC3)C(C)C)CC2)cc1 | 89µM* | -7% | -1% | 5% | 1% | .
CCCCCCC(=O)Cc1cc(OC)c(OC)cc1C=C(C(=O)OCC)C(=O)OCC | 40µM* | . | 1% | . | -4% | -6%[12.9 µM]
COc1ccc(CNC(=O)C2CCNCC2)cc1 | 45µM* | -4% | 3% | -5% | 6% | 4%
SMILES | Sm TGR inh | TbPYK inhibitor | LmPK inh | RE007 growth inh | NS1 function inh | Giardia FBPA inh
COc1ccc(C2=NO[C@@H]3C(=O)N(c4cccc(C)c4C)C(=O)[C@H]23)cc1OC | -14% | 2% | -7% | 9% | -47% | -28%
CCOC(=O)c1ccccc1NC(=O)c1sc2nc3n(c(=O)c2c1C)CCCC3 | 45µM* | -2% | . | . | . | .
CO/N=C(/C(=O)N[C@@H]1C(=O)N2C(C(=O)O)=C(CSc3nc(C)c(CC(=O)O)s3)CS[C@H]12)c1csc(N)n1 | . | 1% | . | . | . | .
CCCC(=O)O[C@]1(C(=O)CCl)[C@H](C)C[C@@H]2[C@H]3CCC4=CC(=O)C=C[C@]4(C)[C@@]3(F)C(=O)C[C@@]21C | . | 3% | . | . | . | .
COc1nc2ccccc2nc1CCC(=O)O | 0.1µM* | -3% | -9% | 10% | 4% | 5%
CN(C)c1ccc(/C=C/c2ccc3ccccc3[n+]2C)cc1 | 1% | ? | 14µM* | . | -36% | -9%
COc1ccc(NC(=O)c2c(NC(=O)C(F)(F)F)sc3c2CCCCC3)cc1 | 2% | 13% | . | . | . | .
O=P(/C(=N/O)N1CCCCC1)(N1CCOCC1)N1CCOCC1 | 1% | 1% | -1% | 11% | -5% | 17%
CCN(CC)C(=O)c1sc2c(c1C)c(=O)n(-c1ccc(Cl)c(Cl)c1)c(=O)n2Cc1cc(=O)n2ccccc2n1 | -3% | 1% | . | . | . | .
COc1cccc(-c2nnc(SCC(=O)Nc3ccc4c(c3)OCCO4)n2Cc2ccco2)c1 | -25% | -18% | 4% | -7% | -4% | 22%
C=CC1=C(C(=O)O)N2C(=O)[C@@H](NC(=O)C(N=O)c3csc(N)n3)[C@H]2SC1 (stereo partly drawn) | . | -7% | . | . | . | 16µM*
O=C(O)CCc1ccc(-c2ccc(F)cc2)n1Cc1ccco1 | 50µM* | -3% | -6% | -5% | -71% | 20%
CCCN1CCN(CC2=C(C(=O)OCC)C(c3cccc(OC)c3OC)NC(=O)N2)CC1 (stereo not drawn) | 89µM* | -1% | . | . | . | .
FC(F)(F)c1nnc2c(Sc3ccccn3)nc3ccccc3n12 | 25µM* | -12% | 3% | -4% | -12% | 6%
CC(C)CN1CCc2nc(Nc3ccc(F)cc3F)ncc2C1 | -2% | -4% | . | . | . | .
Cc1cc(C(=O)NCc2cccs2)c(C)o1 | 22µM* | 2% | 7% | 5% | -6% | -12%
NS(=O)(=O)c1ccc(NC(=S)NNC(=O)c2ccc(Br)o2)cc1 | ? | -24% | -3% | 10% | -3% | .
CC(=O)OCC1OC(C#CCCc2ccccc2)C=CC1OC(C)=O (stereo not drawn) | . | . | . | . | . | 3%[12.9 µM]

Screening results: PubChem, National Center for Advancing Translational Sciences (NCATS)
